# Reference: PubChem BioAssay (Tox21)
# Results filed as inconclusive are left out. Where a call stands in place of a potency, no number is given. Calls of active or inactive are those of the source. Unless noted, calls follow the shape of the full dose curve.
# Key:
# [1] = Nuclear factor erythroid 2-related factor 2/antioxidant responsive element (Nrf2/ARE) small molecule agonists: qHTS cell viability counter screen in human keratinocytes (AID 1919968; active = well fitted curve in the direction sought with a large enough effect in the repeat runs; an effect the other way counts as inactive or inconclusive; also: nearly all actives have a fitted effect of over 55% in size)
# Outline: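 After a 5 h attachment period, ARE-reporter keratinocytes were dosed with compounds in DMSO and then cultured 23 h at 37 C. Cell viability came from CellTiter-Fluor signal read after a further 1 h.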
# [2] = Nuclear factor erythroid 2-related factor 2/antioxidant responsive element (Nrf2/ARE) small molecule agonists: luciferase reporter gene qHTS assay in human keratinocytes (AID 1919969); also: nearly all actives have a fitted effect of over 35% in size; also: potency is read from the fitted curve at half-maximal effect
# [3] = molecular target: Gonadotropin-releasing hormone receptor (Homo sapiens) (UniProt P30968); experiment: Human gonadotropin-releasing hormone receptor (GnRHR) small molecule agonists, calcium flux assay in GnRHR-HEK293 cells (AID 1920063); also: nearly all actives have a fitted effect of over 35% in size
# Outline: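 We seeded human GnRHR-expressing HEK293 cells for 18 hours, loaded them with calcium dye for an hour at 37 C, added test compounds, and recorded fluorescence intensity kinetically for three minutes.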
# [4] = molecular target: KiSS-1 receptor (Homo sapiens) (UniProt Q969F8); experiment: Human kisspeptin (KISS1R) small molecule agonists, calcium flux assay in KISS1R-HEK293 cells (AID 1920064; active = well fitted curve in the direction sought with a large enough effect in the repeat runs; an effect the other way counts as inactive or inconclusive)
# Outline: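 Kinetic calcium assay, 1 s sampling over 3 min at Ex/Em 480/540, in HEK293 cells engineered with human KISS1R; compounds delivered in DMSO after 1 h dye loading.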
# [5] = G protein-coupled receptor (GPCR) small molecule agonists, calcium flux assay: HEK293 wild type cell line counter screen (AID 1920065)
# Outline: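 Calcium-sensitive dye, loaded 1 h at 37 C into cells cultured 18 h, reports compound-evoked calcium release as fluorescence (Ex/Em 480/540), measured over 3 min. Agonist mode; 15-point titrations, triplicate.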
# [6] = p53 small molecule agonists, cell-based qHTS assay with human liver microsomes (AID 1963577);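 also: p53 response element beta-lactamase reporter cells with liver microsomes plus NADPH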
# Outline: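 Steps: plate p53RE-bla cells, incubate 5 h at 37 C; add compound in DMSO; add microsomes (0.5 mg/mL final) and NADPH (0.5 mg/mL final); incubate 16 h at 37 C; add LiveBLAzer, 2 h RT; read fluorescence.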
# [7] = p53 small molecule agonists, cell-based qHTS assay with rat liver microsomes (AID 1963578)
# Outline: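 Metabolic activation is supplied by rat liver microsomes with NADPH (each 0.5 mg/mL final). p53RE-bla cells incubate with compound 16 h at 37 C; reporter activity is measured by LiveBLAzer fluorescence.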
# [8] = p53 small molecule agonists, cell-based qHTS assay with human liver microsomes: qHTS cell viability counter screen (AID 1963579); also: nearly all actives have a fitted effect of over 45% in size
# Outline: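 After the 460/530 nm beta-lactamase read, CellTiter-Glo was added to the same wells and luminescence measured after 30 min at room temperature, giving viability of p53RE-bla cells treated 16 h with compounds plus microsomes and NADPH.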
# [9] = p53 small molecule agonists, cell-based qHTS assay with rat liver microsomes: qHTS cell viability counter screen (AID 1963580); also: nearly all actives have a fitted effect of over 45% in size
# Outline: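 p53RE-bla HCT-116 cells were exposed 16 h at 37 C to compounds with rat liver microsomes (0.5 mg/mL) and NADPH (0.5 mg/mL). Viability was measured in the same wells as ATP content by CellTiter-Glo luminescence.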
# [10] = p53 small molecule agonists, cell-based qHTS assay: qHTS cell viability counter screen (AID 1963581); also: nearly all actives have a fitted effect of over 45% in size
# Outline: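 Following 5 h attachment, HCT-116 p53RE-bla cells took up compound for 16 h at 37 C; the reporter was read with B/G FRET substrate (2 h RT), and viability then via CellTiter-Glo ATP luminescence.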
# [11] = p53 small molecule agonists, cell-based qHTS assay (AID 1963582; active = well fitted activation curve with a large enough effect in the signal ratio in the repeat runs, not every such curve was filed as active; the % refers to the signal ratio)
# Outline: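 In this cell-based concentration-response screen, a p53 response element drives beta-lactamase; cells received DMSO-borne compounds after 5 h culture and were incubated a further 16 h before FRET substrate development.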
# [12] = molecular target: 5-hydroxytryptamine receptor 2A (Homo sapiens) (UniProt P28223); experiment: 5-hydroxytryptamine receptor 2A (HTR2A) small molecule antagonists, cell-based qHTS assay (AID 1963586); also: nearly all actives have a fitted effect of over 45% in size
# Outline: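 Antagonist-mode intracellular calcium assay: DOI (4 nM) added after 5 min compound pre-incubation at room temperature to dye-loaded HTR2A-CHO cells. Fluorescence followed for 3 min, sampled every second.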
# [13] = molecular target: 5-hydroxytryptamine receptor 2A (Homo sapiens) (UniProt P28223); experiment: 5-hydroxytryptamine receptor 2A (HTR2A) small molecule agonists, cell-based qHTS assay (AID 1963587); also: nearly all actives have a fitted effect of over 30% in size
# Outline: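 CHO cells stably expressing human HTR2A, plated 18 h, loaded with calcium dye 1 h at 37 C. Agonist mode: compounds added and intracellular calcium fluorescence recorded kinetically for 2 min at 1 sec intervals.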
# [14] = molecular target: Muscarinic acetylcholine receptor M1 (Homo sapiens) (UniProt P11229); experiment: Cholinergic receptor muscarinic 1 (CHRM1) small molecule antagonists, cell-based qHTS assay (AID 1963588); also: nearly all actives have a fitted effect of over 40% in size
# Outline: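 CHRM1-CHO calcium-flux assay, antagonist mode. Cells were seeded 18 h, dye-loaded 1 h at 37 C and given compound for 5 min at RT, then acetylcholine was added at 50nM. FDSS fluorescence was read 3 min; 15 concentrations, three runs.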
# [15] = molecular target: Muscarinic acetylcholine receptor M1 (Homo sapiens) (UniProt P11229); experiment: Cholinergic receptor muscarinic 1 (CHRM1) small molecule agonists, cell-based qHTS assay (AID 1963589); also: nearly all actives have a fitted effect of over 35% in size
# Outline: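 Measures agonist-induced intracellular calcium rise. Stable human CHRM1 CHO line, 1 h dye load at 37 C, compounds from DMSO, kinetic fluorescence read.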
# [16] = cAMP Responsive Elements (CRE) small molecule agonists, cell-based qHTS assay (AID 1963590)
# Outline: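 A CRE-responsive beta-lactamase reporter in HEK 293T cells was used. Treatment ran 3 h at 37 C; detection used LiveBLAzer B/G FRET substrate for 2 h at room temperature.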
# [17] = cAMP Responsive Elements (CRE) small molecule antagonists, cell-based qHTS assay (AID 1963591; active = well fitted inhibition curve with a large enough effect in the signal ratio in the repeat runs, not every such curve was filed as active; the % refers to the signal ratio)
# Outline: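 HEK293T cells carrying a CRE-driven beta-lactamase reporter receive compound and NKH477 (0.25 uM final) for 3 h. Fluorescence from LiveBLAzer B/G FRET substrate is read after 2 h at room temperature.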
# [18] = molecular target: Beta-2 adrenergic receptor (Homo sapiens) (UniProt P07550); experiment: Adrenergic beta2 receptor (ADRB2) small molecule antagonists, cell-based qHTS assay (AID 1963592); also: series mostly up to about 92 µM; nearly all actives have a fitted effect of over 50% in size
# Outline: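 Cells (CHO, stable ADRB2 overexpression) incubated 18-20hr at 37C; compounds added from DMSO; agonist mix (1nM isoproterenol, 100uM IBMX, 25uM Ro-20-1724) added; 0.5hr RT; d2-cAMP and anti-cAMP-cryptate added; 1hr RT; 665/615 nm read.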
# [19] = molecular target: D(2) dopamine receptor (Homo sapiens) (UniProt P14416); experiment: Dopamine D2 receptor (DRD2) small molecule agonists, cell-based qHTS assay (AID 1963594); also: nearly all actives have a fitted effect of over 35% in size
# Outline: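 HEK293 cells stably expressing human DRD2, pre-treated with PDE inhibitor Ro20-1724 (0.1 mM final) and compound 10 min at room temperature, then stimulated with NKH477 (200nM […]) for 30 min. cAMP read by HTRF (665/620 nm).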
# [20] = molecular target: D(2) dopamine receptor (Homo sapiens) (UniProt P14416); experiment: Dopamine D2 receptor (DRD2) small molecule antagonists, cell-based qHTS assay (AID 1963595; active = well fitted inhibition curve with a large enough effect in the signal ratio in the repeat runs, with a control signal flat; the % refers to the signal ratio)
# Outline: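 Readout: HTRF cAMP, cAMP-d2 competing with cellular cAMP for anti-cAMP cryptate, read after 1 h. Cells: DRD2-HEK293. Conditions: 0.1 mM Ro20-1724, 12 nM quinpirole, 200 nM NKH477, 30 min RT.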
# Gonadotropin-releasing hormone receptor (Homo sapiens), sequence (P30968 whole entry, looked up): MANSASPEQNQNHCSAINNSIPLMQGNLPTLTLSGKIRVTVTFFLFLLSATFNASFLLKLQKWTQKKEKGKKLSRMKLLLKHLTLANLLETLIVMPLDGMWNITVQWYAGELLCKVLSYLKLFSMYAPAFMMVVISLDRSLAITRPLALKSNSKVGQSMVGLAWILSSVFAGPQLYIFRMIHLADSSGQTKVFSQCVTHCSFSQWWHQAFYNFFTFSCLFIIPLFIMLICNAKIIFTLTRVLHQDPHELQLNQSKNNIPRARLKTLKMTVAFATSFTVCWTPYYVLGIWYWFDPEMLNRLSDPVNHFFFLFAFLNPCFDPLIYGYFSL
# Beta-2 adrenergic receptor (Homo sapiens), sequence (P07550 whole entry, looked up): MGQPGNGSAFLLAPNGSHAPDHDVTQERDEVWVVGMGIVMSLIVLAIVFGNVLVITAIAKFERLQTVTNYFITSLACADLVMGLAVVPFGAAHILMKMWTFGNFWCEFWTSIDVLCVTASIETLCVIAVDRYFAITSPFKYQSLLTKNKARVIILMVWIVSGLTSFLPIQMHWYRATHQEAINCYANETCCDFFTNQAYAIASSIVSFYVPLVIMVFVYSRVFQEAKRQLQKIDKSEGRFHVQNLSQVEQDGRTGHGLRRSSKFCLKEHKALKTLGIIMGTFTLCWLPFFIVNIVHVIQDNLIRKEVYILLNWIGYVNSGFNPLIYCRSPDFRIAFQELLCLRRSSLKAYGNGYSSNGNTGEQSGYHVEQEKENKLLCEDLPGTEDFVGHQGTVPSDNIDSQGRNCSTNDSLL
# Muscarinic acetylcholine receptor M1 (Homo sapiens), sequence (P11229 whole entry, looked up): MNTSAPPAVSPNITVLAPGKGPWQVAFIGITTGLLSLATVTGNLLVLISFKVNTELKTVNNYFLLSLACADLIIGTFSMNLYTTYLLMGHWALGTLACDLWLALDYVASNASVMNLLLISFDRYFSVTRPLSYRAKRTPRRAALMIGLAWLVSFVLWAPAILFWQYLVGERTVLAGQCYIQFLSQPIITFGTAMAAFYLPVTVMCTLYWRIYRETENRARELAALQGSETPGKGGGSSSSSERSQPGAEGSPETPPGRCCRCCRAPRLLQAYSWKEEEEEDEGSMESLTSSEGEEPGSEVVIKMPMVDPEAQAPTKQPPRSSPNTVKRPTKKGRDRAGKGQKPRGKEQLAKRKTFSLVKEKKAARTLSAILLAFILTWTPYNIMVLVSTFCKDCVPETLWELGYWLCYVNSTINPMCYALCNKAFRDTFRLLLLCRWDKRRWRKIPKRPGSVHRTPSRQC
# D(2) dopamine receptor (Homo sapiens), sequence (P14416 whole entry, looked up): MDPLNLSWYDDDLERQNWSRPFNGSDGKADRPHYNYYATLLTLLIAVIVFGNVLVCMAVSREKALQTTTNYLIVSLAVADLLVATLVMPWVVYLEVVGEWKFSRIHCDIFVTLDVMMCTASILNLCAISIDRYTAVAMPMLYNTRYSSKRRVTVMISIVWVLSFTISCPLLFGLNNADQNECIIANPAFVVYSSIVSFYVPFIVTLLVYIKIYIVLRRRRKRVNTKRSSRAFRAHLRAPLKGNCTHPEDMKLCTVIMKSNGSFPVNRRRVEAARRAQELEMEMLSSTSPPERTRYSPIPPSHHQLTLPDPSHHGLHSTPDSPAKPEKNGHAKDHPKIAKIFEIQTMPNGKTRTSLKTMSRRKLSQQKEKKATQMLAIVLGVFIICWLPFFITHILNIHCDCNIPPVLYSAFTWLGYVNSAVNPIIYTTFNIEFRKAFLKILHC
# KiSS-1 receptor (Homo sapiens), sequence (Q969F8 whole entry, looked up): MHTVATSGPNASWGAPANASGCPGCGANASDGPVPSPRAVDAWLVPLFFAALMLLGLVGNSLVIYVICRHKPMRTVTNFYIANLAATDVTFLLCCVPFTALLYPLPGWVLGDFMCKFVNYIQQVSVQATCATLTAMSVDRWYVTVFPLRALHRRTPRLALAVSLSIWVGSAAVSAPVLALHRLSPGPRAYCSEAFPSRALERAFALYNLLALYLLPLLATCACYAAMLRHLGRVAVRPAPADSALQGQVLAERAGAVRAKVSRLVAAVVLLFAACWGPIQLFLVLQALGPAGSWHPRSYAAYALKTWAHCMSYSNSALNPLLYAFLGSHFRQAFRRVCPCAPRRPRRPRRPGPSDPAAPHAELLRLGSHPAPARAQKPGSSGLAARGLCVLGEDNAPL
# 5-hydroxytryptamine receptor 2A (Homo sapiens), sequence (P28223 whole entry, looked up): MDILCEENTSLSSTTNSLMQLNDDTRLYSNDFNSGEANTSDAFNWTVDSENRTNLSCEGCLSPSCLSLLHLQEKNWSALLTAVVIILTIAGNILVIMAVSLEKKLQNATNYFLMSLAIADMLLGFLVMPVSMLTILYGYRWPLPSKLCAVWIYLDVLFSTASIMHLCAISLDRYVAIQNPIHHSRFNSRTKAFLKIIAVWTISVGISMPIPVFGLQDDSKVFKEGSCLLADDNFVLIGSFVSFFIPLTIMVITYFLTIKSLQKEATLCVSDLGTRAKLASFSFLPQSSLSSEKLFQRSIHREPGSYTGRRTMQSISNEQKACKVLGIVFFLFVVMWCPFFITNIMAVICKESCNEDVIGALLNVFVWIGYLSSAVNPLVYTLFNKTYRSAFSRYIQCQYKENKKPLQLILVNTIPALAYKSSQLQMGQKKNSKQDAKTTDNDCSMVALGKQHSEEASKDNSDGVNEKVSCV
Compound,Potency [1],Potency [2],Potency [3],Potency [4],Potency [5],Potency [6],Potency [7],Potency [8],Potency [9],Potency [10],Potency [11],Potency [12],Potency [13],Potency [14],Potency [15],Potency [16],Potency [17],Potency [18],Potency [19],Potency [20]
CNC(C)(C)Cc1ccccc1,inactive,inactive,inactive,inactive,inactive,inactive,inactive,inactive,inactive,inactive,inactive,inactive,inactive,inactive,inactive,inactive,inactive,inactive,inactive,inactive
CC1(C)C(C=C(Cl)Cl)C1C(=O)OC(C#N)c1ccc(F)c(Oc2ccccc2)c1 (centres undefined),inactive,inactive,inactive,inactive,inactive,inactive,inactive,inactive,inactive,inactive,inactive,inactive,inactive,inactive,inactive,inactive,inactive,inactive,inactive,–
COc1c(C(C)(C)C)cc([N+](=O)[O-])c(C)c1[N+](=O)[O-],inactive,inactive,inactive,inactive,inactive,inactive,inactive,inactive,inactive,inactive,inactive,inactive,inactive,inactive,inactive,inactive,inactive,inactive,inactive,inactive
Cl/C=C\C[N+]12CN3CN(CN(C3)C1)C2,inactive,68.6 µM (active),inactive,inactive,inactive,inactive,inactive,inactive,inactive,inactive,inactive,inactive,inactive,inactive,inactive,inactive,inactive,inactive,inactive,inactive
[N-]=[N+]=[N-],inactive,inactive,inactive,inactive,inactive,inactive,inactive,inactive,inactive,inactive,inactive,inactive,inactive,inactive,inactive,inactive,inactive,inactive,inactive,inactive
CC1(C)C(C=C(Cl)Cl)C1C(=O)OC(C#N)c1cccc(Oc2ccccc2)c1 (centres undefined),inactive,inactive,inactive,inactive,inactive,inactive,inactive,inactive,inactive,inactive,inactive,inactive,inactive,inactive,inactive,inactive,inactive,inactive,inactive,inactive
CCCC(C)(COC(N)=O)COC(=O)NC(C)C (centres undefined),inactive,inactive,inactive,inactive,inactive,inactive,inactive,inactive,inactive,inactive,inactive,inactive,inactive,inactive,inactive,inactive,inactive,inactive,inactive,inactive
